Screening results: PubChem, National Center for Advancing Translational Sciences (NCATS)
Rows were chosen to be rich in hits. Some 22% of all compounds tested hit in one or more screens of this group.
CHX counter: Cycloheximide Counterscreen for Small Molecule Inhibitors of Shiga Toxin; cell reporter, cycloheximide protein synthesis inhibition counterscreen; max response, %; actives 12% (n = 300,000); in the data active means max response mostly above about 13%, no sharp cut-off; inactive means mostly below about 14%; further: read at 38.3 µM for the half of the compounds with a filed dose; 0% is about no effect
Pf growth 96h: Primary qHTS for delayed death inhibitors of the malarial parasite plastid, 96 hour incubation | P. falciparum luciferase reporter growth, 96 h | Potency, µM (doses to about 28.7 µM), for inactives: at the highest dose activity change, negative = inhibition, hits mostly inhibitors | actives 6.9% (n = 320,000); further: potency means the concentration at half of the fitted maximal effect; on the % scale 0 is the no-effect control and ±100 the full control effect
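Infected RBCs, 2% Hct / 0.05% parasitemia final; luciferase-reporter P. falciparum; cpd 96 h, 37 C, 5% CO2; luciferase detection reagent; luminescence.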
LmPK inh: qHTS Assay for Inhibitors of Leishmania Mexicana Pyruvate Kinase (LmPK); Q27686; purified LmPK, Kinase-Glo ATP luminescence, 1 h; Potency, µM (doses to about 57.5 µM), inactives show at the top dose activity change, negative = inhibition, actives largely listed as inhibitors; actives 0.37% (n = 290,000); further: potency means the concentration at half of the fitted maximal effect; on the % scale 0 is the no-effect control and ±100 the full control effect
Target sequence (Q27686 whole entry, looked up): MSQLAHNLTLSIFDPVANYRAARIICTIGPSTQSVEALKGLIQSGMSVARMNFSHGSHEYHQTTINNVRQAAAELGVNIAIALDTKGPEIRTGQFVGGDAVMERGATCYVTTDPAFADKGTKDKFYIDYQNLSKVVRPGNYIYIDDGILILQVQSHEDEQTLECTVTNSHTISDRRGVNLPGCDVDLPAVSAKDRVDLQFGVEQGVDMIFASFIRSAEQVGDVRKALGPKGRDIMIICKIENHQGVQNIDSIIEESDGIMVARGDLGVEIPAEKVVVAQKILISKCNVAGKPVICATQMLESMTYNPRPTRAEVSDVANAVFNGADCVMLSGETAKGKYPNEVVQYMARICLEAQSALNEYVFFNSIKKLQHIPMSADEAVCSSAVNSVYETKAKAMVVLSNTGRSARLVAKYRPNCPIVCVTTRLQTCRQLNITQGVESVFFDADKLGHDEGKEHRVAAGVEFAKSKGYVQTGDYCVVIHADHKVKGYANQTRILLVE
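0.1 nM LmPK, 0.5 mM PEP, 0.1 mM ADP; 50 mM imidazole pH 7.2, 7 mM MgCl2, 50 mM KCl; 1 h RT. Kinase-Glo luminescence readout, normalized to no-enzyme (full inhibition) and uninhibited wells.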
Shiga inhibitor: A qHTS for Small Molecule Inhibitors of Shiga Toxin; Vero cells, Shiga toxin protein synthesis inhibition reporter; inhibition, % at 38.7 µM; actives 9.2% (n = 290,000); AID 2315, 2010; in the data active means inhibition mostly above about 28%, no sharp cut-off; inactive means mostly below about 43%; further: 0% is about no effect
Pf growth 48h: Primary qHTS for delayed death inhibitors of the malarial parasite plastid, 48 hour incubation | P. falciparum luciferase growth in erythrocytes, 48 h | Potency, µM (doses to about 28.7 µM), without a hit: top-dose activity change, negative = inhibition, most hits filed as inhibitors | actives 5.9% (n = 310,000); further: potency means the concentration at half of the fitted maximal effect; on the % scale 0 is the no-effect control and ±100 the full control effect
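Compounds are pin-transferred into medium, infected erythrocytes (2% hematocrit, 0.1% parasitemia final) are added, and plates sit one parasite generation at 37 C in 5% CO2. Detection reagent is then added and luminescence measured.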
Active calls of the source: *. Unless noted, the call rests on the fitted dose curve; in most records, active means well fitted inhibition curve with a large enough effect; inconclusive means small, poorly fitted or top-dose-only effect, or another doubt; inactive means no such curve, though single readings can be large or run the other way.

For Cc1ccc2[nH]c(C(=O)Nc3ccc(F)cc3)cc2c1 the results were CHX counter 21.6*, Pf growth 96h 8.28µM*, LmPK inh 2.4% and Pf growth 48h -10.9%.
`COc1ccccc1-c1ccc(NC2CCCC2)nn1` gave CHX counter 24.2*, Pf growth 96h inconclusive, LmPK inh -15.9%, Shiga inhibitor 55.4* and Pf growth 48h 88.7%.
O=C(COc1cccc2cccnc12)NNC(=S)Nc1ccccc1 was read as CHX counter 2.0, Pf growth 96h 0.657µM*, LmPK inh -4.7%, Shiga inhibitor 8.6 and Pf growth 48h -22.2%.
O=C(CCC(=O)c1ccc(Oc2ccccc2)cc1)Nc1cccc(Cl)c1 was read as CHX counter -4.8, Pf growth 96h 5.86µM*, LmPK inh -1.4%, Shiga inhibitor -8.3 and Pf growth 48h 9.9%.
CC1CN(CC(=O)Nc2cc(S(=O)(=O)N3CCCC3)ccc2Cl)CC(C)O1 (stereo not drawn) was read as CHX counter -3.3, Pf growth 96h inconclusive, LmPK inh 0.8%, Shiga inhibitor -5.7 and Pf growth 48h -27.8%.
Screening CCOC(=O)N1CCC(N2C(=O)c3ccccc3C2Nc2ccc(C)cc2)CC1 (stereo not drawn) returned CHX counter -2.4, Pf growth 96h 9.28µM*, LmPK inh 10.9% and Shiga inhibitor -7.3.
For CCOc1ccc(S(=O)(=O)N2CCCC(C(=O)N3CCOCC3)C2)cc1Cl (stereo not drawn) the results were CHX counter -4.8, Pf growth 96h inconclusive, LmPK inh -1.4%, Shiga inhibitor -6.7 and Pf growth 48h 2.4%.
For N#Cc1ccccc1CSCCNC(=O)Cc1c(F)cccc1Cl the results were CHX counter 16.6*, Pf growth 96h -18.7%, LmPK inh 6.2%, Shiga inhibitor 28.2 and Pf growth 48h -29.8%.
For COC(=O)[C@@]1(Cc2ccc(OC)cc2)[C@H]2c3cc(C(=O)N4CCCC4)n(CCc4c[nH]c5ccc(O)cc45)c3C[C@H]2CN1C(=O)c1ccccc1 the results were CHX counter -3.5, Pf growth 96h 2.08µM*, LmPK inh -2.6%, Shiga inhibitor -8.4 and Pf growth 48h 1.04µM*.
COCCn1c(-c2ccccc2)csc1=Nc1cccnc1 was read as CHX counter 8.6, Pf growth 96h inconclusive, LmPK inh -6.5%, Shiga inhibitor -5.7 and Pf growth 48h inconclusive.
O=C1c2cccc(OCC(=O)N3N=C(c4cccs4)CC3c3ccc(F)cc3)c2CCN1Cc1cccnc1 (stereo not drawn) was read as CHX counter -5.5, Pf growth 96h inconclusive, LmPK inh 0.8%, Shiga inhibitor -27.0 and Pf growth 48h 1.47µM*.
Cc1nnc(NC(=O)c2ccc(Br)cc2)s1 was read as CHX counter 27.6, Pf growth 96h -9.2%, LmPK inh -9.0% and Shiga inhibitor 4.2.
`Nc1cc(=O)nc(SCC(=O)Nc2ccccc2)n1-c1ccccc1` gave CHX counter -4.4, Pf growth 96h 1.85µM*, LmPK inh 0.6%, Shiga inhibitor -13.3 and Pf growth 48h 1.4%.
For O=c1[nH]c2ccc([N+](=O)[O-])cc2nc1/C=C(\O)c1ccccc1 the results were CHX counter -2.3, Pf growth 96h 89.0%, LmPK inh -2.6%, Shiga inhibitor -3.0 and Pf growth 48h 31.9%.
For Cc1cc(Nc2ccc([N+](=O)[O-])cc2)nc2ccccc12 the results were CHX counter -3.0, Pf growth 96h 26.1%, LmPK inh -1.4%, Shiga inhibitor 18.6 and Pf growth 48h inconclusive.
For c1ccc(CSc2ccc(-c3ccco3)nn2)cc1 the results were CHX counter 26.3*, Pf growth 96h 211.0%, LmPK inh -17.8%, Shiga inhibitor 83.6 and Pf growth 48h 195.0%.
OC(CNCCCCNCC(O)C(F)(F)F)C(F)(F)F (stereo not drawn) was read as CHX counter -1.9, Pf growth 96h 26.5%, LmPK inh -1.9%, Shiga inhibitor -13.7 and Pf growth 48h 11.1%.
Screening COc1ccc(-c2n[nH]c(=S)n2-c2ccc(C)cc2)cc1 returned CHX counter -7.6, Pf growth 96h -1.1%, LmPK inh 2µM*, Shiga inhibitor 8.0 and Pf growth 48h 11.9%.
`CC1(C)CNC(=O)c2sc(N3CCCCC3)nc2C1` gave CHX counter 23.2*, Pf growth 96h -3.1%, LmPK inh -2.2%, Shiga inhibitor 55.9 and Pf growth 48h 67.0%.
CCN(CC)CCN(Cc1cc2cc3c(cc2[nH]c1=O)OCCO3)C(=O)NC1CCCCC1 was read as CHX counter 9.1, Pf growth 96h -3.0%, LmPK inh -18.4%, Shiga inhibitor -5.3 and Pf growth 48h -8.6%.
CCOC(=O)c1c(-c2ccccc2)csc1NC(=O)CSc1nnc(C)s1 was read as CHX counter -5.2, Pf growth 96h inconclusive, LmPK inh 2.0%, Shiga inhibitor -11.6 and Pf growth 48h 2.94µM*.
Cc1cccc(C)c1N1CCN(C(=O)N2CCCCC2)CC1 was read as CHX counter -2.6, Pf growth 96h 74.4%, LmPK inh -0.1%, Shiga inhibitor 5.7 and Pf growth 48h inconclusive.
COCCCNC(=O)c1ccc(-n2nc(C(F)(F)F)cc2-c2cccs2)cc1 was read as CHX counter 5.4, LmPK inh 1.2%, Shiga inhibitor -16.1 and Pf growth 48h 11.7µM*.
For COc1ccc(OC)c(NC(=O)CSc2nnc(-c3ccco3)n2-c2ccc(C(=O)O)cc2)c1 the results were CHX counter 8.0, Pf growth 96h 0.415µM*, LmPK inh 1.7%, Shiga inhibitor -3.0 and Pf growth 48h 4.65µM*.
Screening CCCOc1ccc(/C=C/C(=O)N2CCN(c3ccccn3)CC2)cc1 returned CHX counter 7.8, Pf growth 96h -25.0%, LmPK inh -9.3%, Shiga inhibitor -15.8 and Pf growth 48h inconclusive.
`CCc1cccc(CC)c1NC(=O)CO/N=C(\C)c1cccs1` gave CHX counter 6.6, Pf growth 96h 0.0%, LmPK inh 8.8%, Shiga inhibitor 18.0 and Pf growth 48h -12.2%.
For CCOC(=O)Nc1ccc2c(COC(=O)c3ccccc3O)cc(=O)oc2c1 the results were CHX counter 27.1*, Pf growth 96h -17.0%, LmPK inh 7.6%, Shiga inhibitor 75.6* and Pf growth 48h 3.7%.
`O=C(COc1ccc(S(=O)(=O)N2CCOCC2)cc1Cl)NCc1ccco1` gave CHX counter -5.5, Pf growth 96h 17.4%, LmPK inh 0.2%, Shiga inhibitor 12.1 and Pf growth 48h -12.0%.
`Cc1ccc(C(=O)OCC(=O)NCc2ccco2)cc1C` gave Pf growth 96h -13.7% and Pf growth 48h 34.4%.
For CCOC(=O)COc1ccccc1/C=C1/NC(=O)NC1=O the results were CHX counter -3.6, Pf growth 96h 10.4µM*, LmPK inh -2.5%, Shiga inhibitor -5.2 and Pf growth 48h 13.5%.
